# Screening data from PubChem BioAssay.
# ERK EGF block = inhibitors of EGF-stimulated ERK signaling pathway. Potency, µM (highest dose often 11.5 µM), inactives show top-dose activity change, negative = inhibition, hits mostly inhibitors. AID 1454. 130,000 compounds, 0.41% hits. HEK293-V1b, EGF-stimulated phospho-ERK AlphaScreen; active = well fitted inhibition curve with a large enough effect;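 also: plate controls were stimulated vehicle wells for no effect and unstimulated vehicle basal for full effect; nearly all actives have a fitted effect of over 55% in size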
#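 Stably V1b-transfected HEK293 cells; 30 min compound, then EGF 25 nM final for 5 min at 37C; 10 min lysis; phospho-ERK by AlphaScreen after 5 hr beads at room temperature.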
# Starred values were filed as active, the others as inactive; ! = not active in a repeat; [ ] = remark or other dose. Shown is part of a subset that was picked to be rich in hits. Potency is read from the fitted curve at half-maximal effect.
SMILES,ERK EGF block
Cc1cc(F)ccc1S(=O)(=O)Nc1ncnc2sc3c(c12)CCC3,1%[57.5 µM]
CC1=NN(c2ccccc2)C(=O)/C1=C/C=C/c1ccccc1,16µM*
CC1C/C(=N/Nc2nc3ccccc3[nH]2)CC(C)(C)C1 (configuration not stated),-2%
Cn1c(N=Nc2ccc(N3CCOCC3)cc2)[n+](C)c2ccccc21,16µM*
O=C1c2ccccc2C(=O)c2c([N+](=O)[O-])ccc(O)c21,-14%[57.5 µM]
CCCC/C=C/C(NC(=O)OCc1ccccc1Cl)c1ccccc1 (configuration not stated),4%
CN(C)/C=C1\C(=O)ON=C1c1ccccc1,3%
CCN1C(=O)CS/C1=N\S(=O)(=O)c1ccc(Cl)cc1,13%
COC(=O)CN1C(=S)N(c2ccc(OC)cc2)C(=O)/C1=C/c1ccc(OC)cc1,-10%
CCCCC/C=C\C/C=C\C=C\[C@@H](O)C/C=C\CCCC(=O)O,-3%
COC(CNC(=O)c1ccc2c3c(onc13)-c1ccccc1C2=O)OC,35µM*
CCCCCc1cc(=O)oc2c(C(CCN3CCCC(C)C3)c3cc(OC)c(OC)c(OC)c3)c(OC)cc(OC)c12 (configuration not stated),40µM*
NS(=O)(=O)c1ccc(Oc2ccc(S(N)(=O)=O)cc2)cc1,-10%
COc1ccc([C@@H](C)C(=O)c2ccc(O)cc2O)cc1,2%
CCNc1ccc(C(=O)OCC(=O)NC(C)c2ccccc2)cc1[N+](=O)[O-] (configuration not stated),3%
CC(C)C[C@@H](CC(=O)N[C@@H](CCCN)CC(=O)N[C@@H]1CCNC[C@H]1C(=O)N[C@H](CC(=O)N[C@@H](CCC(=O)O)CC(=O)O)Cc1c[nH]c2ccccc12)NC(=O)[C@@H]1CNCC[C@H]1N,5%
COc1cc(C(=O)NNc2nc3cc4c(cc3s2)OCO4)cc(OC)c1OC,6%
Cc1noc(C)c1C(=O)N1CCC2(CC1)CN(Cc1cc(C(F)(F)F)cc(C(F)(F)F)c1)C2,20%
CC[C@H](C)[C@@H](NC(=O)O[C@H]1C(=O)c2ccc(OC)cc2O[C@@H]1c1ccc2c(c1)OCO2)C(=O)OC,-9%
COc1ccc(N2CCN(c3ccc(C(N)=O)cc3[N+](=O)[O-])CC2)cc1,1%
NCC1O[C@@H](OC2C(N)CC(N)C(O)C2O[C@@H]2OC(CO)C(O)C2O)C(N)C(O)C1O (some centres not stated),17%
N[C@@H](CO)C(=O)NNCc1ccc(O)c(O)c1O,1%[25.7 µM]
CC1CCN(S(=O)(=O)c2ccccc2[N+](=O)[O-])CC1,-2%
Cc1cc(N=Nc2ccc(Cl)cc2)cc(CN2CCCC2)c1O,32µM*
COc1cc([C@@H]2Oc3cc([C@H]4Oc5cc(O)cc(O)c5C(=O)[C@H]4O)ccc3O[C@H]2CO)ccc1O,-12%
SMILES,ERK EGF block
CCCCC1=CC2=C(OC(C)=O)C(=O)C(C)(OC(=O)c3ccc(Cl)nc3)C(=O)C2=CO1 (configuration not stated),-3%
CCCCCCCCCCCCCCCC(=O)NCC(COP(=O)([O-])OCC[N+](C)(C)C)OCC (configuration not stated),25µM*
CC(C)OC(=O)[C@@H]1CC[C@H](C)[C@@H](CCC[C@@H]2C[C@@H](O)C[C@H](CC#N)O2)O1,-7%
CC(C)(C)c1ccc(C(=O)NC(=S)Nc2nc3c(s2)CCCC3)cc1,8%
CC(=O)/C(=N/Nc1ccccc1[N+](=O)[O-])N1CCCc2ccccc21,13µM*
CCCCN1CCC[C@@H]1CNC(=O)c1cc(C#N)c2ccccc2c1OC,4%
COc1cc(OC)c2c(c1)OC(c1ccccc1)CC2=O (configuration not stated),0%
COc1ccc([C@@H]2CNC(=O)C2)cc1OC1CCCC1,-1%
COc1cccc(OCc2ccc(C(=O)NCC3CCCO3)cc2)c1 (configuration not stated),4%
COC(=O)Cc1ccc(NC(=S)NCCSc2ccc(Cl)cc2)cc1,28µM*
CCNc1ncc2nc(-c3ccc(OC)cc3)c(=O)n(Cc3cccc(OC)c3)c2n1,8%
CC1C/C(=N/Nc2ccc([N+](=O)[O-])cc2[N+](=O)[O-])CC(C)(C)C1 (configuration not stated),13µM*
Cc1nc(N2CCOCC2)c2nc(-c3ccccc3)n(C(C)CN(C)C)c2n1 (configuration not stated),1%
N#Cc1ccc(CN2CC[C@@]3(CCCN(C(=O)c4cnccn4)C3)C2)cc1,-16%
O=C(O)C(O)C(O)(Cc1ccc(O)cc1)C(=O)O (configuration not stated),-11%
Cn1cccc1C(=O)N1CCC2(CCN(C(=O)Nc3cccc(F)c3)CC2)CC1,-2%
Cc1sc2ncnc(N[C@@H](Cc3c[nH]c4ccccc34)C(=O)O)c2c1C,6%
C=CC(C1=CC(=O)C(OC)=CC1=O)c1ccccc1 (configuration not stated),8%
C=C(C)C(=O)/C=C/C=C/c1ccccc1,-21%
CC(=O)[C@@H]1CC[C@@H]2[C@@H]3C[C@H](C)C4=CC(=O)CC[C@@]4(C)[C@H]3[C@H](O)C[C@]21C,5%[25.7 µM]
OC(c1cc(-c2ccc(Cl)cc2)nc2ccccc12)C1CCCCN1 (configuration not stated),32µM*
CCN1C(=O)/C(=C2/C=Cc3ccccc3N2CC)SC1=S,16µM*
CCN1CCCC1Cn1c(-c2ccccc2)nc2c(NCCOC)nc(C)nc21 (configuration not stated),3%
Cc1cc(Cn2cnc3c2C[C@@H](C(=O)O)N(C(=O)C(c2ccccc2)c2ccccc2)C3)ccc1N(C)C,2%
c1ncc(-c2ccc3c(c2)OCO3)c(NCCc2cnc[nH]2)n1,16%
SMILES,ERK EGF block
CC(C)(C)c1cc(Br)c(O)c(N=Nc2ccc(S(=O)(=O)N3CCOCC3)cc2)c1,25µM*
COC(=O)COc1ccc2c(=O)c(-c3ccccc3)coc2c1,12%[57.5 µM]
O=C1CC(c2ccc(Br)cc2)NC(c2ccc(Br)cc2)C1c1ccccc1 (configuration not stated),3%
CCC(CC)=NNc1ccc([N+](=O)[O-])cc1[N+](=O)[O-],-4%
COc1ccccc1-c1cncnc1NCc1cccc(C)c1,23%
COc1cc([C@H]2c3cc4c(cc3[C@@H](O[C@H]3O[C@H]5CO[C@@H](C)O[C@H]5[C@@H](O)[C@@H]3O)[C@@H]3COC(=O)[C@H]23)OCO4)cc(OC)c1O,-5%[25.7 µM]
O=C(N[C@@H](Cc1ccccc1)C(=O)OCc1ccccc1)c1nc[nH]c1C(=O)NC(c1ccccc1)c1ccccc1,40µM*
CCOc1ccc(CNC(=O)CCCc2cn(C)c3ccccc23)cc1OC,1%
O=c1cc(-c2cccc(O)c2O)oc2ccccc12,-4%
CN(C)c1ccc(/C=C(/C(=O)c2ccc(Cl)cc2Cl)n2cncn2)cc1,5%
COc1cc(/C=C/c2cc(C(=O)O)c3ccccc3n2)cc(OC)c1O,32µM*
CN(C)C(CNc1ncnc2sc3c(c12)CCCCC3)c1ccco1 (configuration not stated),-5%
Cc1ccc(SC[C@H](c2ccccc2)N2CCN(C)CCC2=O)cc1,-16%[57.5 µM]
COc1ccc(C(=O)N2CCC3(CC2)CCN(c2ccccc2)CC3)cc1,3%
C=CC[C@@](C(C)=O)(C(=O)OC)C(NC(=O)OC(C)(C)C)c1ccccc1 (some centres not stated),1%
O=C(N/N=C/c1ccc[nH]1)c1ccc(COc2cccc3cccnc23)cc1,25µM*
Cc1ccc(NC(=O)c2ccncc2)cc1S(=O)(=O)N(C)C,14%
COc1ccc(-c2[nH]ncc2C=O)cc1,4%
C/C(=N\NC(=O)c1cc(-c2cccs2)nc2ccccc12)c1ccccn1,14%
CC1=NN(c2ccccc2)C(=O)/C1=C\c1cc(C)n(-c2ccccc2)c1C,-5%
COc1ccc(/C(O)=C2/C(=O)C(=O)N(c3ncccn3)C2c2ccc(OC)cc2)cc1 (configuration not stated),-3%
O=C(/C=C/c1ccco1)Nc1nc(-c2ccc(F)c(F)c2)cs1,-6%[57.5 µM]
COC(=O)[C@@H]1C[C@@]2(O)[C@H](O)[C@H](O)[C@H](O)C[C@H]2N1Cc1ccc(N2CCN(C)CC2)cc1,2%
COc1ccccc1C(=O)/C=C/c1ccc(N2CCCCC2)c([N+](=O)[O-])c1,16µM*
